Only a selection was taken, and hits are over-represented in it overall.
TbPYK inhibitor = qHTS of Trypanosoma Brucei Inhibitors | pyruvate kinase (Trypanosoma brucei), Q57TT1 | TbPYK enzyme, Kinase-Glo Plus ATP luminescence, 45 min | Potency, µM (highest dose often 76.8 µM), for the others: at the highest dose activity, negative = inhibition, hits mostly inhibitors | 0.12% of 410,000 active | AID 624173, 2012; note: potency is the fitted concentration of half-maximal effect; % is set by controls: 0 for no effect and ±100 for the full control effect; nearly all actives have a fitted effect of over 50% in size
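Quantitative HTS: titrated library compounds versus trypanosomal pyruvate kinase in TEA buffer (pH 7.2) containing KCl, MgCl2, BSA and Tween-20. Reactions were initiated with ADP, 130 uM final. Kinase-Glo Plus luminescence was read after 45 min at RT.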
Giardia FBPA inh = qHTS Assay for Inhibitors of Fructose-1,6-bisphosphate Aldolase from Giardia Lamblia; A8B2U2; purified Giardia FBPA; Potency, µM (titrated, usually from 59.6 µM), for the others: at the top dose activity, negative = inhibition, usual class: inhibitors; 0.71% of 290,000 active; AID 2451, 2010; note: potency is the fitted concentration of half-maximal effect; % is set by controls: 0 for no effect and ±100 for the full control effect; nearly all actives have a fitted effect of over 55% in size
Target sequence (A8B2U2 whole entry, looked up): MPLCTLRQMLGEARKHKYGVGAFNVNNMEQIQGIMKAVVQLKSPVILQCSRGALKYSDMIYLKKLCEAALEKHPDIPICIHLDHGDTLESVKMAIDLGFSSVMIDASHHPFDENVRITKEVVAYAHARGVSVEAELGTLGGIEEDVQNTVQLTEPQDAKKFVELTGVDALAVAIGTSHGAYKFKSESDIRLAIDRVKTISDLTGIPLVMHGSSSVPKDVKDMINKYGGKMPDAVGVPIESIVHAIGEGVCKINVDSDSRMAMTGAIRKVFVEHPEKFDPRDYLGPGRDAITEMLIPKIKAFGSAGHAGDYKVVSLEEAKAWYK
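Giardia FBPA (40 nM reagent) was preincubated 10 min at RT with compound (up to 57.5 uM final), then substrate plus GAPDH/TPI/NAD/arsenate coupling system with diaphorase/resazurin was added; resorufin fluorescence (525/598 nm) was read after 20 min.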
LmPK inhibitor = qHTS Assay for Inhibitors of Leishmania Mexicana Pyruvate Kinase (LmPK). Q27686. purified LmPK, Kinase-Glo ATP luminescence, 1 h. Potency, µM (series often up to 57.5 µM), for inactives: top-dose activity change, negative = inhibition, hits mostly inhibitors. 0.37% of 290,000 active; note: potency is the fitted concentration of half-maximal effect; % is set by controls: 0 for no effect and ±100 for the full control effect
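Purified LmPK (0.1 nM) converted ADP (0.1 mM) to ATP with PEP (0.5 mM) in imidazole buffer pH 7.2 with KCl and MgCl2, 1 h at room temperature. ATP was read by Kinase-Glo luminescence; data normalized to uninhibited and no-enzyme controls.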
Shiga inhibitor = A qHTS for Small Molecule Inhibitors of Shiga Toxin | 9.2% of 290,000 active | inhibition, % at 38.7 µM | Vero cells, Shiga toxin protein synthesis inhibition reporter; in the data active = inhibition mostly above about 28%, no sharp cut-off; inactive = mostly below about 43%; note: 0% is about no effect
CHX counter = Cycloheximide Counterscreen for Small Molecule Inhibitors of Shiga Toxin | cell reporter, cycloheximide protein synthesis inhibition counterscreen | max response, % | 12% of 300,000 active | AID 2314, 2010; in the data active = max response mostly above about 13%, no sharp cut-off; inactive = mostly below about 14%; note: read at 38.3 µM for the half of the compounds with a filed dose; 0% is about no effect
RE007 growth inh = qHTS Assay for Inhibitors of the HIV-1 protein Vpr. S. pombe RE007 Vpr strain, BacTiter-Glo ATP luminescence, 24 h. Potency, µM (doses to about 92.2 µM), for the others: at the highest dose activity change, negative = less growth, actives largely listed as inhibitors. 0.21% of 360,000 active; active = well fitted falling curve with a large enough effect; inconclusive = small, poorly fitted or top-dose-only effect; inactive = no such curve, though single readings can be large or run the other way; note: potency is the fitted concentration of half-maximal effect; % is set by controls: 0 for no effect and ±100 for the full control effect; nearly all actives have a fitted effect of over 50% in size
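Fission yeast strain RE007, carrying one chromosomally integrated HIV-1 vpr copy, was seeded at OD 0.01 in PMG+AL medium with 23 nL pinned compound. After 24 h at 30 °C and 99% humidity, viability was read by BacTiter-Glo luminescence.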
Active calls of the source: *; ? = inconclusive; . = no result given; [ ] = another dose, or the depositor's remark. Unless noted, calls come from the whole dose curve; as a rule, active = well fitted curve in the direction sought with a large enough effect; inconclusive = small, poorly fitted or top-dose-only effect, or another doubt; inactive = no such curve, though single readings can be large; an effect the other way counts as inactive or inconclusive.

SMILES	TbPYK inhibitor	Giardia FBPA inh	LmPK inhibitor	Shiga inhibitor	CHX counter	RE007 growth inh
O=C(CSc1nc2ccccc2[nH]1)c1ccc2c(c1)OCO2	6%	-16%	2%	91*	57*	-15%
COc1ccccc1CCNC(=O)Cc1c(C)c2ccc(O)cc2oc1=O	1%	.	.	.	.	.
Cc1cccc2sc(NNC(=O)c3cc(-c4cccs4)nc4ccccc34)nc12	-22%	1%	5%	26	-1	-12%
COc1cc2ccccc2cc1C(=O)N1CCN(c2nc3ccc(F)cc3s2)CC1	-12%	.	.	.	.	.
O=C(Cc1ccc([N+](=O)[O-])cc1)OCc1c(F)cccc1Cl	0%	10%	5%	56	17*	24%
Fc1ccc(CNCc2ccccc2Cl)cc1	6%	?	0%	24	14	17%
Cc1ccccc1/C(N)=N/OC(=O)/C=C/c1ccccc1	1%	1%	-14%	159*	44*	1%
COc1ccc(-n2nc([N+](=O)[O-])c(=NCc3ccc4c(c3)OCO4)n2O)cc1	-5%	0%	-4%	65*	55*	-25%
CC1=C(C(=O)Nc2ccccc2)C(c2ccc(C(=O)O)cc2)n2ncnc2N1 (configuration not stated)	-5%	.	.	.	.	.
COC(=O)c1sccc1NC(=O)Nc1cc(C)cc(C)c1	2%	.	-14%	80*	47*	-5%
O=C(OCc1cc([N+](=O)[O-])cc2c1OCOC2)c1ccccn1	-1%	-6%	2%	35	33*	1%
COc1ccc(-c2nc(CNC(=O)Nc3ccccc3)c(C)o2)cc1	4%	.	.	.	.	.
Cc1ccc(N=Nc2c(O)n(CN3CCOCC3)c3ccccc23)cc1	-15%	-1%	-3%	106*	63*	?
CCOc1ccccc1NC1=C(OC)C(=O)C(Nc2ccccc2OCC)=C(OC)C1=O	-2%	.	.	.	.	29%
COc1ccc(CC(=O)Nc2ccc(-c3csc(C)n3)cc2)cc1	7%	0%	4%	35	13	13%
CCOc1ccccc1/C=N/NC(=O)c1cc(C(C)C)[nH]n1	-4%	6%	0%	65*	36*	0%
CN(C)CCCNc1oc(/C=C/c2ccc(F)cc2)nc1C#N	3%	.	.	.	.	.
O=C(O)c1cc(-c2ccc(-c3c(-c4ccc5c(c4)OCO5)noc3-c3ccsc3)cc2)nc2ccccc12	-2%	-11%	-1%	61*	36*	0%
O=C(NC(=S)Nc1ccccc1)c1cccs1	1%	?	-1%	81*	60*	-13%
O=C(CNC(=O)c1ccc(Cl)cc1)NC1CCCCC1	1%	.	-12%	-30	5	-2%
O=C(/C=C/c1cc(Br)ccc1O)c1ccco1	-23%	-5%	-2%	10	4	?
OCCCc1n[nH]c(=S)n1-c1ccccc1	-2%	-26%	5%	-5	-2	-17%
CC1(C)CC(=O)c2cc(C(=O)O)c(=O)n(-c3ccccc3)c2C1	1%	3%	4%	-10	0	7%
Cc1cc(C)c2cc(C(=O)Nc3ccc4c(c3)OCO4)[nH]c2c1	2%	1%	6%	-14	-4	2%
NC(=O)c1ccc(N2CCCCCC2)c([N+](=O)[O-])c1	1%	4%	0%	3	3	-14%
SMILES	TbPYK inhibitor	Giardia FBPA inh	LmPK inhibitor	Shiga inhibitor	CHX counter	RE007 growth inh
O=C(N/N=C/c1ccc2c(c1)OCO2)c1cccnc1	-6%	6%	-16%	104*	48*	2%
CCOC(=O)c1c(NC(C)=O)sc(/C(C)=N/Nc2ccc(C(=O)O)cc2)c1C	10%	0%	-3%	59*	70*	13%
CCn1cc(C(=O)N2CCN(c3ccc(OC)cc3)CC2)c(=O)c2cc(S(=O)(=O)N(C)C3CCCCC3)ccc21	6%	.	.	.	.	.
CC(=O)Nc1ccn(C2CC3OCC(NC(=O)C(Cc4ccccc4)NC(=O)OC(C)(C)C)C3O2)c(=O)n1 (configuration not stated)	.	8%	.	-5	15	.
N#Cc1ccccc1NC(=O)COC(=O)c1ccc2c(c1)OCCO2	2%	-2%	-1%	29	19*	8%
COC(=O)CSc1nc2sc3c(c2c(=O)n1-c1ccc(C)cc1)CC(C(C)C)OC3 (configuration not stated)	-6%	.	.	.	.	.
CCCCc1ccc(Nc2ncnc3nc[nH]c23)cc1	-8%	0%	8%	28	23*	22%
COCCn1c(C)cc(C(=O)Cn2nc(C(=O)O)c3ccccc3c2=O)c1C	-5%	-1%	0%	20	17	2%
CC(=O)Nc1ccc(NC(=O)c2ccc3c(c2)CCN3S(C)(=O)=O)cc1	-2%	2%	0%	4	1	3%
CCOc1ccc(N2C(=O)CC(Sc3n[nH]c(-c4ccccc4)n3)C2=O)cc1 (configuration not stated)	-29%	-24%	17%	7	-3	?
C#CCNC(=O)C1=C[C@@H](c2ccc(C#C)cc2)C[C@@H](OCCCCO)O1	-1%	.	.	.	.	0%
Cc1cccn2c(=O)c3cc(C#N)c(=O)n(-c4nnc(SCc5ccccc5F)s4)c3nc12	5%	.	.	.	.	.
COc1ccc(CNc2ccc(N3CCN(C(C)=O)CC3)cc2)cc1OC	-8%	.	.	.	.	.
COCCNC(=O)Cc1c(C)c2cc3c(cc2oc1=O)OC(C)(C)CC3	-3%	-2%	-1%	21	14*	-1%
CCOC(=O)C(C)Sc1nc(-c2ccccc2)ccc1C#N (configuration not stated)	-11%	.	.	.	.	.
CN1CCN(C(c2ccc(F)cc2)c2sc3nc(-c4ccco4)nn3c2O)CC1 (configuration not stated)	6%	.	.	.	.	.
O=C(c1cc2cc(Br)ccc2[nH]1)N1CCc2ccccc21	-5%	-8%	5%	17	19*	7%
Cc1cccc(Nc2nnc(SCc3cn4ccsc4n3)s2)c1	-6%	-1%	-17%	22	20*	4%
CC1(C)Cc2c(sc3nc(-c4cccs4)n(N)c(=O)c23)CO1	-8%	-4%	9%	57	36*	-21%
FC(F)(F)c1ccc(-c2noc(-c3ccccc3Br)n2)cc1	-1%	.	.	.	.	.
S=c1[nH]nc(-c2cc(-c3ccccc3)n[nH]2)n1/N=C/C(Br)=C/c1ccccc1	?	1%	2%	63*	28*	-12%
Fc1ccc(-c2csc(N3CCOCC3)n2)cc1	-16%	2%	-7%	51*	39*	?
O=C(CSc1nc2ccccc2s1)Nc1ccc2c(c1)oc1ccccc12	-17%	-8%	-2%	-16	7	.
Cc1cnc(NC(=O)/C=C/c2ccc(Br)o2)s1	-2%	1%	-2%	81*	16*	-9%
O=C(CCSCCc1ccccn1)Nc1ccc(Cl)cc1	-14%	.	.	.	.	.

Assay outcomes (PubChem)
